TDP1 cell noCPT = qHTS for Inhibitors of human tyrosyl-DNA phosphodiesterase 1 (TDP1): qHTS in cells in absence of CPT; AID 686978, 2013; actives 15% (n = 420,000); Potency, µM (doses to about 46.2 µM), hits mostly inhibitors; DT40 Tdp1-/- hTDP1 cells, no CPT, ATP luminescence, 48 h; also: nearly all actives have a fitted effect of over 55% in size
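Luminescent ATP content (CellTiter-Glo) served as the growth readout. Knockout chicken DT40 cells expressing human TDP1 were exposed to compounds without camptothecin for a minimum 48 hr at 37 °C.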
TDP1 block = blocks human tyrosyl-DNA phosphodiesterase 1. Q9NUW8. recombinant TDP1, AlphaScreen DNA substrate cleavage. Potency, µM (top dose mostly 130 µM), usual class: inhibitors. actives 0.28% (n = 350,000); also: nearly all actives have a fitted effect of over 40% in size
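Signal: AlphaScreen proximity between streptavidin donor and anti-FITC acceptor beads on intact substrate. Reaction: Tdp1 1 nM, substrate 15 nM final, 5 min RT after 15 min compound preincubation.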
KAT2A inh = blocks human GCN5L2 histone acetyltransferase. Q92830. GCN5L2 HAT assay, ThioGlo1 CoA-SH fluorescence. Potency, µM (highest dose often 58.9 µM), most hits filed as inhibitors. actives 0.21% (n = 390,000). AID 504327
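qHTS, 1536-well. 20nM enzyme, pH 7.5 HEPES/EDTA/Tween-20 buffer; 15 min compound preinc., RT. Start: 75uM H3(1-25), 70uM AcCoA, 50uM ThioGlo1. Read Ex340/Em540 at t=0 (autofluorescence flag) and t=20 min.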
DT40 TDP1 CPT = growth inhibition of DT40 Tdp1-/-;hTDP1 cells with camptothecin (screen for TDP1 inhibitors); Potency, µM (highest dose often 46.2 µM), actives largely listed as inhibitors; actives 12% (n = 420,000); chicken DT40 Tdp1-/-;hTDP1 cells + 20 nM CPT, ATP luminescence, 48 h; also: nearly all actives have a fitted effect of over 55% in size
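Chicken DT40 Tdp1-/- cells stably complemented with human TDP1 were seeded at 400 cells/well in medium containing 20 nM camptothecin, exposed to pin-transferred compounds, and grown at 37 °C for at least 48 hr. Viability was read as ATP luminescence.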
PLK1 PBD block = PLK1 (human) polo-box domain binding inhibition. Plk1 PBD binding of FITC phosphopeptide, fluorescence polarization. Potency, µM, usual class: inhibitors. P53350. AID 720504. actives 2.8% (n = 360,000); also: series mostly up to about 57 µM; nearly all actives have a fitted effect of over 65% in size
VDR inhibitor = blocks the human vitamin D receptor; AID 504847; VDR-SRC2-3 peptide fluorescence polarization, 2 h; P11473; actives 0.93% (n = 400,000); Potency, µM, most hits filed as inhibitors
Target sequence (P11473 whole entry, looked up): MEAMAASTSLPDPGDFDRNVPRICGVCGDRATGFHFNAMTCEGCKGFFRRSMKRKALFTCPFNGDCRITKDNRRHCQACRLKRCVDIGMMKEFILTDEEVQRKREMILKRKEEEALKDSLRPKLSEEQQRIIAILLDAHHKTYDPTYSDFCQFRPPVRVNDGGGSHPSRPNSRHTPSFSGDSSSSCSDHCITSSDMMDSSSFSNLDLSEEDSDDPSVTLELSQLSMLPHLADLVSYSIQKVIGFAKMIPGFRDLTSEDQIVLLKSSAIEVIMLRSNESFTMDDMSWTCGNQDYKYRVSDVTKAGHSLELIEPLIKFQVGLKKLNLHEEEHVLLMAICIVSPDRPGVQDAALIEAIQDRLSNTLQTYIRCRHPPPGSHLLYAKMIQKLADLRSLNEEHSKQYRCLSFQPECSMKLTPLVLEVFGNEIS
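Signal is fluorescence polarization, reporting how far test compounds block the interaction of VDR with the SRC2-3 coregulator peptide after a 2 h room-temperature incubation.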
A number is an active result; n = inactive; u = inconclusive; x = no result shown; [ ] = remark or other dose. Compounds with a hit are over-represented: about 18% of the library has one in this group of screens. Calls follow the shape of the dose curve; as a rule, active = well fitted curve in the direction sought with a large enough effect; inconclusive = small, poorly fitted or top-dose-only effect, or another doubt; inactive = no such curve, though single readings can be large; an effect the other way counts as inactive or inconclusive.

SMILES	TDP1 cell noCPT	TDP1 block	KAT2A inh	DT40 TDP1 CPT	PLK1 PBD block	VDR inhibitor
c1csc(CNc2ncncc2-c2ccoc2)c1	u	x	n	u	x	50µM
CC(C)c1ccc(-c2noc(SCC(=O)N(C)c3ccc(F)cc3)n2)cc1	23µM	n	n	26µM	x	n
N#CC(C#N)=C1C=C2C=C(N3CCCCCC3)CCC2CC1 (stereo unspecified)	u	n	n	u	n	n
CCc1cccc(NS(=O)(=O)c2csc(C(N)=O)c2)c1	14.6µM	x	n	n	n	n
CN(C)C(=O)c1cccc(-c2cccc(-c3nc(C(=O)NCc4ccccc4)cc4c3[C@@H](CCO)N(S(=O)C(C)(C)C)C4)c2)c1 (stereo partly specified)	14.6µM	x	x	18.4µM	n	x
Cc1ccc(NS(=O)(=O)c2coc(C(N)=O)c2)cc1F	n	x	n	n	23.8µM	n
Cc1cc(C)n(-c2ccc(C(=O)N3CCN(c4ccccn4)CC3)cc2)n1	n	n	n	n	n	n
CC(C)Cc1nc(N2CCN(C(=O)C(C)C)CC2)c(C#N)c2c1CCC2	u	n	n	21µM	n	n
Cc1ccc(Sc2c([N+](=O)[O-])c(C)nn2C)cc1	n	n	n	n	n	n
Cc1ccc(S(=O)(=O)CCC(=O)Nc2sccc2C#N)cc1	21µM	n	n	u	n	n
Cc1cncn1CCc1nc2c3ccccc3nc(SCC(=O)Nc3cccc(Cl)c3)n2n1	7.3µM	n	n	18µM	n	n
COc1cc(Cl)c(C)cc1NC(=O)CCc1c(C)nc2cc(-c3cccc(F)c3)nn2c1C	n	n	n	n	x	n
CCOC(=O)/C(=C/C=C1\Sc2cc(C)c(C)cc2N1CC)C(C)=O	2.31µM	n	n	4.61µM	n	n
Clc1ccccc1N1CCN(c2ncnc3c2c(-c2ccccc2)cn3-c2ccccc2)CC1	20.6µM	n	n	u	x	n
COc1cccc(N/C=C/C(=O)c2ccc(C)cc2)c1	n	x	n	n	n	n
Cc1cccc(C)c1N1CCN(C(=O)N2CCCCC2)CC1	n	n	n	n	n	n
CCN(C1CCS(=O)(=O)C1)S(=O)(=O)c1ccc2ccccc2c1 (stereo unspecified)	n	n[0.505 µM]	n	n	n	n
Cc1ccc(NC(=O)C2CCCN(c3cnccn3)C2)cc1Cl (stereo unspecified)	23µM	n	n	u	x	n
CCOC(=O)c1c(C)[nH]c(CCC(=O)Nc2ccccc2OCC)c1C	23µM	n	n	u	x	n
N/C(=N\OCC(=O)Nc1ccc(F)c(Cl)c1)c1ccccc1	u	n	n	23µM	n	n
Cc1cc(C)cc(NC(=O)c2sc3nc(-c4cc5ccccc5oc4=O)[nH]c(=O)c3c2C)c1	n	n	n	u	x	n
Cc1ccc(F)cc1NC(=O)c1sc2ncn(CC(=O)N3CCN(c4ccccn4)CC3)c(=O)c2c1C	u	n	u	n	n	n
NC(=NCc1ccc(Cl)c(Cl)c1)NC(=O)c1nc(Cl)c(N)nc1N	x	n	x	x	x	x
COc1ccccc1NS(=O)(=O)c1ccc(C(=O)NCc2ccc(S(N)(=O)=O)cc2)cc1	15µM	n	n	u	n	n
CCCCn1c(=O)[nH]c(=O)c2c1nc(CN1C(=O)c3ccccc3S1(=O)=O)n2CCC	u	n	n	n	n	n
O=C(Nc1ccc(-c2nc3ccccc3[nH]2)cc1)c1ccco1	14.6µM	n	n	14.6µM	n	n
CC1CCCN(S(=O)(=O)c2ccc(NC(=O)CN3C(=O)NC(C)(c4ccccc4)C3=O)cc2)C1 (stereo unspecified)	u	n	n	n	n	n

From PubChem
